Reference: PubChem BioAssay (Tox21)
Records with an inconclusive call do not appear. A call without a number means that no potency is given here. Values without a mark were called inactive. Calls of active or inactive are those of the source. The call rests on the fitted dose curve.

Test: cAMP Responsive Elements (CRE) small molecule agonists, cell-based qHTS assay (AID 1963590)
Details: CRE-bla HEK293T, beta-lactamase FRET ratio, 3 h; series mostly up to 92.4 µM
From the text: U.S. Tox21 Program National Center for Advancing Translational Sciences [NCATS] Division of Preclinical Innovation [DPI] U.S. Environmental Protection Agency [EPA] National Institutes of Environmental Health Sciences [NIEHS] National Toxicology Program [NTP] U.S. Food and Drug Administration [FDA] Tox21 Assay Overview: CREB (cyclic-AMP Responsive Element Binding Protein) is a cellular transcription factor. It binds to certain DNA sequences called cAMP Responsive Elements (CRE) and regulates the transcription of the genes. […] This cell line can be used to find agonists/antagonists of the cyclic AMP signaling pathway. The activation of the report gene under culture conditions can be detected by fluorescence intensity. This cell line has been used to screen the Tox21 10K compound library to identify agonists that induce oxidative stress.
Tox21 Assay Protocol Summary: CRE-bla Hek 293T cells were suspended in assay medium (DMEM containing 10% dialyzed FBS, 0.1 mM NEAA, 1 mM sodium pyruvate and 25 mM HEPES) and dispensed at 2,000 cells/5 uL /well into 1536-well black wall/clear bottom plates using a Multidrop Combi (ThermoFisher Scientific, Waltham, MA) dispenser. After the assay plates were incubated at 37 C/5% CO2 for 18 hrs, 23 nL of compounds dissolved in DMSO, positive controls or DMSO only was transferred to the assay plate by a pintool workstation (Kalypsys, San Diego, CA). After the plates were incubated at 37 C/5% CO2 for 3 hrs, 1 uL of LiveBLAzer B/G FRET substrate (Invitrogen, Carlsbad, CA) was added to each well using Bioraptr Flying Reagent Dispenser (FRD, Aurora Discovery, San Diego, CA). The plates were incubated at room temperature for 2 h.

Compound	activation	Potency
CCCCCCCCCCCCS(=O)(=O)Cl	1.16% [at 19 µM]	–
CNC(=O)c1ccccc1	–	inactive
CCCCOCCOC(=O)c1cccnc1	–	inactive
C1CCN2C[C@@H]3C[C@@H](CN4CCCC[C@@H]34)[C@H]2C1	–	inactive
CCCCCOC(=O)CCC	–	inactive
c1cnc2c(n1)CCCC2	–	inactive
O=C=NCc1cccc(CN=C=O)c1	1.18% [at 19 µM]	–
CC(C)C[P+](C)(CC(C)C)CC(C)C	–	inactive
S=C(SSSSSSC(=S)N1CCCCC1)N1CCCCC1	-0.287% [at 19 µM]	–
CCCCCCOc1ccc(N)cc1	–	inactive
Cc1cccc(C)c1NC(=O)CN1CCCC1	–	inactive
CNC(=O)CN(CCN(CCN(CC(=O)[O-])CC(=O)NC)CC(=O)[O-])CC(=O)[O-].O.[Gd+3]	–	inactive
COC(=O)c1ccc(I)cc1S(=O)(=O)NC(=O)Nc1nc(C)nc(OC)n1	–	inactive
COc1ccc(OC)c(N=Nc2c(O)ccc3ccccc23)c1	–	inactive
CCCCCc1ccco1	–	inactive
CC(C(O)c1ccc(O)cc1)N1CCC(Cc2ccccc2)CC1 (stereo not given)	–	inactive
O=C(CO)[C@@H](O)[C@H](O)[C@H](O)CO	–	inactive
Nc1ccc(Oc2cccc(Oc3ccc(N)cc3)c2)cc1	–	inactive
C=CS(=O)(=O)O	–	inactive
Cc1ccco1	–	inactive

Compound	activation	Potency
CCCCCCCC/C=C\CCCCCCCCCCCC(=O)O	–	inactive
O=C(CCCl)NCCc1ccccc1	–	inactive
C=C(C)C(=O)OC1CC(C)CC(C)(C)C1 (stereo not given)	–	inactive
C/C=C(\C)C=O	–	inactive
CCCC(=O)OCCC(C)C	–	inactive
COC(C)(C)CCCC(C)CC=O (stereo not given)	–	inactive
O=c1[nH]ncc2ccccc12	–	inactive
Nc1ccc(S(=O)(=O)O)c(N)c1	–	inactive
CC(NN)c1ccccc1 (stereo not given)	-0.272% [at 19 µM]	–
CC/C=C\CCCCO	–	inactive
Nc1nc2c(ncn2CCC(CO)CO)c(=O)[nH]1	–	inactive
CC[C@H]1OC(=O)[C@H](C)[C@@H](O[C@H]2C[C@@](C)(OC)[C@@H](O)[C@H](C)O2)[C@H](C)[C@@H](O[C@@H]2O[C@H](C)C[C@H](N(C)C)[C@H]2O)[C@](C)(OC)C[C@@H](C)C(=O)[C@H](C)[C@@H](O)[C@]1(C)O	–	inactive
CC(C)(C)c1cc(CCC(=O)NN)cc(C(C)(C)C)c1O	–	inactive
CC(C(=O)O)c1ccc2c(c1)CC(=O)c1ccccc1S2 (stereo not given)	–	inactive
Cc1cc2c(s1)Nc1ccccc1N=C2N1CCN(C)CC1	–	inactive
NC1CCN(c2cccc(Cl)n2)CC1	–	inactive
Cc1ccccc1CCO	–	inactive
COC(=O)c1ccc(OC)cc1	–	inactive
COC(=O)C(C)O (stereo not given)	–	inactive
COc1cc(NS(=O)(=O)c2ccc(N)cc2)nc(OC)n1	–	inactive
